Data taken from ChEMBL document CHEMBL1157539, “Thousands of chemical starting points for antimalarial lead identification” (Nature, 2010).

tested on: Plasmodium falciparum; assay: GSK_TCMDC: Inhibition of Plasmodium falciparum Dd2 in whole red blood cells, using parasite LDH activity as an index of growth. Test compounds present at 2uM; assay type: functional

| SMILES | Inhibition |
| --- | --- |
| Cc1c(CCNC(=O)CCCN2CC(C)CC(C)C2)c2ccccc2n1C.Cl (stereo not given) | 100% |
| CCn1c(Sc2ccc(C#N)c([N+](=O)[O-])c2)nnc1-c1cc(OC)cc(OC)c1 | 82% |
| Cl.O=C1CSc2ccc(CNC3CCN(CCc4c(Cl)cnc5ccc(F)cc45)CC3)nc2N1 | 52% |
| CSCCC(C(=O)O)N1C(=O)c2ccccc2C1=O (stereo not given) | 0% |
| Br.CC(=O)CSC(C=Cc1ccc(N(C)C)cc1)=Nc1ccccc1 | 42% |
| Br.CC1(C)NC(N)=NC(=N)N1OCCSc1ccccc1 | 95% |
| CCc1ccc(C(=O)NC(=O)c2ccccc2O)cc1 | 84% |
| Cc1onc(-c2c(Cl)cccc2Cl)c1C(=O)N1CCc2cc3nccc(N4CCN5CCC[C@H]5C4)c3cc21 | 58% |
| Cc1cc(N2CCCC2)nc(Nc2ccc(NC(=O)COc3ccccc3)cc2)n1 | 86% |
| C=C[C@]1(C)C[C@@H](OC(=O)CNC[C@@H](O)CN2C[C@H](c3ccnc4ccc(OC)nc34)OC2=O)[C@@]2(C)[C@@H]3C(=O)CC[C@@]3(CC[C@@H]2C)[C@@H](C)[C@@H]1O | 82% |
| O=C(NC1CCCCN(Cc2ccccc2O)C1)c1ccc(-c2ccccc2)cc1.O=C(O)C(F)(F)F (stereo not given) | 61% |
| CCCCCCCN(Cc1ccc(OC(C)(C)C(=O)OCC)cc1)C(=O)Nc1ccccc1OCC | 94% |
| CCn1cc(-c2cc(C(=O)Nc3ccc(OC)cc3C)c3ccccc3n2)c(C)n1 | 100% |
| COc1ccc(CNCc2cccc(-c3ccc(-c4nc5cccc(C)c5[nH]4)cc3)c2)cc1.O=C(O)C(F)(F)F | 70% |
| CC(=O)Nc1ccc(C(=O)Nc2ccc(-c3cccc(-c4nc5ccccc5[nH]4)c3)cc2)cn1 | 84% |
| O=C(Nc1ccc(Cn2ncc(N3CCNCC3)c(Cl)c2=O)cc1)Nc1ccc(-c2ccccc2)cc1.O=C(O)C(F)(F)F | 33% |
| O=C(/C=C/c1ccc(Cl)c(Cl)c1)NCCCCCN1CCCC(C(=O)Nc2cccc(Cl)c2)C1 (stereo not given) | 2% |
| Cl.O=C(Oc1ccc(C2CNCCc3c2cc(OC(=O)c2ccc(O)cc2)c(OC(=O)c2ccc(O)cc2)c3Cl)cc1)c1ccc(O)cc1 (stereo not given) | 60% |
| S=C(NCCc1ccccc1)Nc1ccc2ncsc2c1 | 3% |
| Br.N=c1n(CCN2CCCCC2)c2ccccc2n1CC(=O)c1cccc([N+](=O)[O-])c1 | 0% |
| COc1ccc(NC(=O)[C@H](Cc2ccccc2)Nc2cc(C)nc(NCCc3cccs3)n2)cc1.O=C(O)C(F)(F)F | 83% |
| COc1ccc(CNC2CCN(c3ccc(NC(=O)c4cccc(Cl)c4)cc3)CC2)cc1OC | 13% |
| Fc1cccc(Nc2nc(NCc3ccc4ccsc4c3)nc(Nc3cccc(F)c3)n2)c1 | 11% |
| COc1ccc2c(c1)CCCC2NCCCCNC(=O)c1ccc(NC(=O)c2ccc(Cl)cc2)cc1 (stereo not given) | 49% |
| Nc1nccc2ccc(-c3ccncc3)cc12 | 95% |
| COc1cccc(OC(C)(C)c2nc(N[C@@H](C)c3ccccc3)c3cn[nH]c3n2)c1 | 69% |
| Cc1cc(F)ccc1-c1nc(Nc2ccncc2)c2ccn(C)c2n1 | 8% |
| CCC[C@@H]([C@@H](CC(C)C)C(=O)N[C@@H](CCCCNC(=O)OCc1ccccc1)C(=O)Nc1ncccn1)N(O)C=O | 98% |
| COC(=O)C(NC(=O)NC1CCN(c2ccnc(Nc3ccc(F)cc3)n2)C1)c1ccccc1 (stereo not given) | 8% |
| O=C(NCCCCN1CCC(c2ccc3c(c2OCC(O)c2ccc(Cl)cc2)CCCC3)CC1)c1ccc(-c2ccc(C(F)(F)F)cc2)cc1 (stereo not given) | 67% |

tested on: HepG2; assay: GSK_TCMDC: Percent inhibition of human HepG2 cell line. Test compounds present at 10uM.; assay type: functional

| SMILES | Inhibition |
| --- | --- |
| COc1ccc2nccc([C@@H](O)CN3CCC(NCc4nc5c(cc4F)SCC(=O)N5)C(F)C3)c2c1.Cl (stereo not given in full) | 9% |
| COc1ccccc1CN1CCC(NC(=O)c2ccc(-c3cccc(Cl)c3)s2)CC1.O=C(O)C(F)(F)F | 49% |
| O=C(O)C(F)(F)F.c1ccc(C(c2ccccc2)N2CCC(NCc3ccc(OCCCN4CCCCC4)cc3)CC2)cc1 | 74% |
| C=CCN(c1nc(NC)nc(NCc2c(OC)cccc2OC)n1)C1CCCC1 | 18% |
| OCCN1CCN(c2nc(Nc3cccc(F)c3)c3cnn(-c4ccccc4)c3n2)CC1 | 89% |
| COc1cc2nc(C)nc(Nc3ccc(Oc4ccccc4)cc3)c2cc1OC.Cl | 0% |
| C=CCn1c(Sc2ccc(C#N)c([N+](=O)[O-])c2)nnc1-c1cccc(Cl)c1 | 41% |
| CC[C@H](C)CNC(=O)c1cncc(-c2ccc(CNC3Cc4ccccc4C3)cc2)c1.O=C(O)C(F)(F)F | 14% |
| COCCCNC(=N)c1ccc(NC(=O)c2ccc(C(=O)Nc3ccc(C(=N)NCCCOC)cc3)cc2)cc1.Cl | 33% |
| Cc1ccc(CN2CCCN(Cc3cccc(NC(=O)c4ccc(-c5ccccc5)cc4)c3)CC2)cc1C.O=C(O)C(F)(F)F | 43% |
| Cc1c(CCNC(=O)CCCN2CC(C)CC(C)C2)c2ccccc2n1C.Cl (stereo not given) | 8% |
| CCn1c(Sc2ccc(C#N)c([N+](=O)[O-])c2)nnc1-c1cc(OC)cc(OC)c1 | 7% |
| Cl.O=C1CSc2ccc(CNC3CCN(CCc4c(Cl)cnc5ccc(F)cc45)CC3)nc2N1 | 21% |
| CSCCC(C(=O)O)N1C(=O)c2ccccc2C1=O (stereo not given) | 0% |
| Br.CC(=O)CSC(C=Cc1ccc(N(C)C)cc1)=Nc1ccccc1 | 38% |
| Br.CC1(C)NC(N)=NC(=N)N1OCCSc1ccccc1 | 68% |
| CCc1ccc(C(=O)NC(=O)c2ccccc2O)cc1 | 0% |
| Cc1onc(-c2c(Cl)cccc2Cl)c1C(=O)N1CCc2cc3nccc(N4CCN5CCC[C@H]5C4)c3cc21 | 3% |
| Cc1cc(N2CCCC2)nc(Nc2ccc(NC(=O)COc3ccccc3)cc2)n1 | 43% |
| C=C[C@]1(C)C[C@@H](OC(=O)CNC[C@@H](O)CN2C[C@H](c3ccnc4ccc(OC)nc34)OC2=O)[C@@]2(C)[C@@H]3C(=O)CC[C@@]3(CC[C@@H]2C)[C@@H](C)[C@@H]1O | 0% |

| SMILES | Inhibition |
| --- | --- |
| O=C(NC1CCCCN(Cc2ccccc2O)C1)c1ccc(-c2ccccc2)cc1.O=C(O)C(F)(F)F (stereo not given) | 21% |
| CCCCCCCN(Cc1ccc(OC(C)(C)C(=O)OCC)cc1)C(=O)Nc1ccccc1OCC | 0% |
| CCn1cc(-c2cc(C(=O)Nc3ccc(OC)cc3C)c3ccccc3n2)c(C)n1 | 0% |
| COc1ccc(CNCc2cccc(-c3ccc(-c4nc5cccc(C)c5[nH]4)cc3)c2)cc1.O=C(O)C(F)(F)F | 23% |
| CC(=O)Nc1ccc(C(=O)Nc2ccc(-c3cccc(-c4nc5ccccc5[nH]4)c3)cc2)cn1 | 34% |
| O=C(Nc1ccc(Cn2ncc(N3CCNCC3)c(Cl)c2=O)cc1)Nc1ccc(-c2ccccc2)cc1.O=C(O)C(F)(F)F | 29% |
| O=C(/C=C/c1ccc(Cl)c(Cl)c1)NCCCCCN1CCCC(C(=O)Nc2cccc(Cl)c2)C1 (stereo not given) | 41% |
| Cl.O=C(Oc1ccc(C2CNCCc3c2cc(OC(=O)c2ccc(O)cc2)c(OC(=O)c2ccc(O)cc2)c3Cl)cc1)c1ccc(O)cc1 (stereo not given) | 0% |
| S=C(NCCc1ccccc1)Nc1ccc2ncsc2c1 | 0% |
| Br.N=c1n(CCN2CCCCC2)c2ccccc2n1CC(=O)c1cccc([N+](=O)[O-])c1 | 10% |
| COc1ccc(NC(=O)[C@H](Cc2ccccc2)Nc2cc(C)nc(NCCc3cccs3)n2)cc1.O=C(O)C(F)(F)F | 12% |
| COc1ccc(CNC2CCN(c3ccc(NC(=O)c4cccc(Cl)c4)cc3)CC2)cc1OC | 26% |
| Fc1cccc(Nc2nc(NCc3ccc4ccsc4c3)nc(Nc3cccc(F)c3)n2)c1 | 0% |
| COc1ccc2c(c1)CCCC2NCCCCNC(=O)c1ccc(NC(=O)c2ccc(Cl)cc2)cc1 (stereo not given) | 27% |
| Nc1nccc2ccc(-c3ccncc3)cc12 | 19% |
| COc1cccc(OC(C)(C)c2nc(N[C@@H](C)c3ccccc3)c3cn[nH]c3n2)c1 | 44% |
| Cc1cc(F)ccc1-c1nc(Nc2ccncc2)c2ccn(C)c2n1 | 9% |
| CCC[C@@H]([C@@H](CC(C)C)C(=O)N[C@@H](CCCCNC(=O)OCc1ccccc1)C(=O)Nc1ncccn1)N(O)C=O | 3% |
| COC(=O)C(NC(=O)NC1CCN(c2ccnc(Nc3ccc(F)cc3)n2)C1)c1ccccc1 (stereo not given) | 11% |
| O=C(NCCCCN1CCC(c2ccc3c(c2OCC(O)c2ccc(Cl)cc2)CCCC3)CC1)c1ccc(-c2ccc(C(F)(F)F)cc2)cc1 (stereo not given) | 100% |
